From PubChem BioAssay
DT40 TDP1 CPT: qHTS for Inhibitors of human tyrosyl-DNA phosphodiesterase 1 (TDP1): qHTS in cells in presence of CPT. hit rate 12% among 420,000. AID 686979, 2013. Potency, µM (top dose mostly 46.2 µM), most hits filed as inhibitors. chicken DT40 Tdp1-/-;hTDP1 cells + 20 nM CPT, ATP luminescence, 48 h; note: nearly all actives have a fitted effect of over 55% in size
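Chicken DT40 Tdp1-/- cells stably complemented with human TDP1 were seeded at 400 cells/well in medium containing 20 nM camptothecin, exposed to pin-transferred compounds, and grown at 37 °C for at least 48 hr. Viability was read as ATP luminescence.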
IL-1B inflam inh: qHTS for Inhibitors of Inflammasome Signaling: IL-1-beta AlphaLISA Primary Screen. THP-1 LPS/ATP IL-1B secretion, AlphaLISA, 16 h; stronger effect = lower value. activity change, % at 57.5 µM. hit rate 4.7% among 360,000. AID 743279, 2014; in the data active = activity change below about -50%; inconclusive = mostly about -30% to -49%
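THP-1 cells pretreated 1 hr with compounds (up to 57.5 uM final), then stimulated with LPS (250 ng/mL final) plus ATP (1.25 mM final); secreted IL-1B measured by AlphaLISA after 16 hr, decreased signal indicating inhibition.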
HT1080NT lethal: qHTS for induction of synthetic lethality in tumor cells producing 2HG: qHTS for the HT-1080-NT fibrosarcoma cell line | Potency, µM (titrated, usually from 46.1 µM), hits mostly cytotoxic | HT-1080-NT fibrosarcoma viability, CellTiter-Glo ATP luminescence, 48 h | hit rate 1.6% among 360,000;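 note: NT is the 2HG producing partner of a matched IDH1 knockdown line; nearly all actives have a fitted effect of over 55% in size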
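Read-out is CellTiter-Glo luminescence after 10 minutes at room temperature, following 48 hours' compound treatment of HT-1080-NT cells (750 cells/well, RPMI, 5% FBS, 37 degrees C).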
ELG1 DNA repair: qHTS screen for small molecules that inhibit ELG1-dependent DNA repair in human embryonic kidney (HEK293T) cells expressing luciferase-tagged ELG1; HEK293T ELG1-luciferase reporter, luminescence, 16 h; DNA damage induced by 5-fluorouridine; Potency, µM (highest dose often 46.1 µM), hits mostly inhibitors; hit rate 2.3% among 330,000; AID 504467, 2011; note: nearly all actives have a fitted effect of over 55% in size
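Quantitative HTS, concentration-response format. 2,000 cells/well co-treated with 5-fluorouridine and compound, 16 hr in 5% CO2 at 37 °C; ONE-Glo luminescence read after 30 min.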
HT1080 IDH1KD tx: qHTS for induction of synthetic lethality in tumor cells producing 2HG: qHTS for the HT-1080-IDH1KD cell line; hit rate 2% among 360,000; Potency, µM (titrated, usually from 46.1 µM), most hits filed as cytotoxic; AID 686971, 2013; HT-1080 IDH1 knockdown viability, ATP luminescence, 48 h
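IDH1KD HT-1080 cells, 750/well, RPMI + 5% FBS; compound pinned after 2 h settling; 48 h, 37 °C; CellTiter-Glo luminescence; % activity normalised to DMSO and no-cell wells; curves fitted, classed by r2 and efficacy.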
DT40 TDP1 no CPT: qHTS for Inhibitors of human tyrosyl-DNA phosphodiesterase 1 (TDP1): qHTS in cells in absence of CPT | DT40 Tdp1-/- hTDP1 cells, no CPT, ATP luminescence, 48 h | hit rate 15% among 420,000 | AID 686978, 2013 | Potency, µM (doses to about 46.2 µM), actives largely listed as inhibitors; note: nearly all actives have a fitted effect of over 55% in size
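Chicken DT40 Tdp1-/- cells complemented with human TDP1, screened without camptothecin (DMSO vehicle only), 400 cells/well. Compounds pin-transferred, cells incubated at 37 °C for at least 48 hr. Growth read as ATP-dependent luminescence (CellTiter-Glo, 30 min at RT).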
Each line names hits and unclear results; the compound was inactive in the other large screens. Most compounds without a hit are left out; they make up all but 19% or so of the library. Unless noted, calls come from the whole dose curve; as a rule, active = well fitted curve in the direction sought with a large enough effect; inconclusive = small, poorly fitted or top-dose-only effect, or another doubt; inactive = no such curve, though single readings can be large; an effect the other way counts as inactive or inconclusive.

COc1cc(-c2cc3nc(NCc4cccs4)ccn3n2)cc(OC)c1OC	DT40 TDP1 CPT 10µM, HT1080NT lethal inconclusive, HT1080 IDH1KD tx inconclusive, DT40 TDP1 no CPT 10µM (no result: ELG1 DNA repair)
COc1ccc(NC(=O)Cn2c(=O)n(CCCCCC(=O)NCc3ccc4c(c3)OCO4)c(=O)c3sccc32)cc1Cl	none (no result: IL-1B inflam inh, HT1080NT lethal, ELG1 DNA repair, HT1080 IDH1KD tx)
CCOc1cc(Cl)c(S(=O)(=O)NCCCn2ccnc2)cc1Cl	DT40 TDP1 CPT 20.6µM, ELG1 DNA repair inconclusive, HT1080 IDH1KD tx inconclusive, DT40 TDP1 no CPT 16.4µM
Cc1ccc2nc(-c3ccc(Cl)cc3)c(CC3CCCCC3)n2c1	DT40 TDP1 CPT inconclusive, HT1080NT lethal inconclusive, HT1080 IDH1KD tx inconclusive, DT40 TDP1 no CPT inconclusive (no result: ELG1 DNA repair)
Cc1cccc(NC(=O)CN2C(=O)COc3ccc(S(=O)(=O)N4CCC(C)CC4)cc32)c1C	DT40 TDP1 no CPT inconclusive (no result: IL-1B inflam inh, HT1080NT lethal, ELG1 DNA repair, HT1080 IDH1KD tx)
COC(=O)C(C)N(C(=O)c1ccc(C(=O)c2ccccc2)cc1)c1c(C)cccc1C (stereo not given)	DT40 TDP1 CPT 13µM, ELG1 DNA repair inconclusive, HT1080 IDH1KD tx inconclusive, DT40 TDP1 no CPT 20µM
COc1ccccc1/C(C)=N/Oc1cc(N)cc([N+](=O)[O-])c1	ELG1 DNA repair inconclusive
O=C(CCc1ccccc1)NC(=S)NCc1ccco1	DT40 TDP1 no CPT 21µM
O=C(c1cnccn1)N1CCC2(CC1)CN(C(c1ccccc1)c1ccccc1)C2	none (no result: IL-1B inflam inh, HT1080NT lethal, ELG1 DNA repair, HT1080 IDH1KD tx)
O=C(NNC(=S)Nc1ccc(Cl)c(Cl)c1)c1ccccn1	DT40 TDP1 CPT 2.9µM, HT1080 IDH1KD tx inconclusive, DT40 TDP1 no CPT 1.5µM
CCCCC(NC(=O)c1ccc(C#N)cc1)C(=O)NCCC (stereo not given)	none
CCN(C(=O)C1CCCN(c2nc(-c3ccc(OC)cc3)no2)C1)c1ccccc1F (stereo not given)	DT40 TDP1 CPT inconclusive, ELG1 DNA repair inconclusive, DT40 TDP1 no CPT inconclusive
CN(C)CCNC(=O)CCCN1C(=O)c2cccnc2Oc2ccc(Cl)cc21	none (no result: IL-1B inflam inh, HT1080NT lethal, ELG1 DNA repair, HT1080 IDH1KD tx)
Cc1ccccc1Nc1c(-c2ccc(Cl)s2)nc2ccccn12	DT40 TDP1 no CPT inconclusive (no result: IL-1B inflam inh, ELG1 DNA repair)
CCSc1nc2c(c(=O)n(C)c(=O)n2C)n1Cc1ccc(Cl)cc1	DT40 TDP1 CPT 20.6µM, DT40 TDP1 no CPT 18.4µM (no result: ELG1 DNA repair)
COc1ccc(C2CC(c3cccs3)=NN2C(=O)CSc2nc(=O)n3cc(C)ccc3n2)cc1 (stereo not given)	none
Clc1ccc(/C=N/Nc2nnc(Cl)c3ccccc23)cc1	DT40 TDP1 CPT inconclusive, ELG1 DNA repair inconclusive, DT40 TDP1 no CPT inconclusive
CCN1CC=C2C(C#N)=C(N)C(C#N)(C#N)C(c3cc(Cl)ccc3Cl)C2C1 (stereo not given)	DT40 TDP1 CPT 18.4µM, HT1080 IDH1KD tx inconclusive, DT40 TDP1 no CPT 23.1µM
Cc1ccc(NC(=O)c2cc(S(=O)(=O)NCC3CCCO3)ccc2F)cc1 (stereo not given)	DT40 TDP1 CPT inconclusive, DT40 TDP1 no CPT inconclusive (no result: ELG1 DNA repair)
CCN(CC)S(=O)(=O)c1ccc(NC2c3ccccc3C(=O)N2Cc2ccc3c(c2)OCO3)cc1 (stereo not given)	DT40 TDP1 CPT 16µM, ELG1 DNA repair inconclusive, DT40 TDP1 no CPT inconclusive
CC(C)CN(C(=O)c1ccc(S(=O)(=O)N2CCOCC2)cc1)C1CCS(=O)(=O)C1 (stereo not given)	none
NC(=O)c1sc2nc(-c3ccco3)ccc2c1N	IL-1B inflam inh -68, ELG1 DNA repair inconclusive
COC(CN(C(=O)CCl)C(C(=O)NC1CCCC(C)C1C)c1ccc(C)cc1)OC (stereo not given)	DT40 TDP1 CPT 5.2µM, IL-1B inflam inh -100, DT40 TDP1 no CPT 21µM
